High-throughput results as filed in PubChem.
The list is not random: actives were taken first. Their share in the collection is about 2.8%.
PI4K2A block: qHTS for small molecular inhibitors of PI4K2A; Phosphatidylinositol 4-kinase type 2-alpha (Homo sapiens), Q9BTU6; activity change, negative = inhibition, % at 76.9 µM; 0.13% of 420,000 active; purified PI4K2A, ADP-Glo luminescence, 1 h; stronger effect = lower value; in the data active = activity change below about -50%; inconclusive = mostly about -30% to -49%;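 also: -100% = wells without enzyme as full effect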
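In this quantitative HTS, ADP production by PI4K2A was quantified luminescently after 1 h at ambient temperature; 100 microM adenosine served as plate-quality control.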
Pol iota inh: qHTS for Inhibitors of Polymerase Iota | Pol iota fluorescent replication assay, 10 min | Potency, µM (series often up to 115 µM), for the others: at the top dose activity, negative = inhibition, usual class: inhibitors | 1% of 390,000 active; also: potency is read from the fitted curve at half-maximal effect
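Pol iota at 10 nM preincubated 15 min with compounds at room temperature; reaction started with fluorescent substrate, 50 nM final. Fluorescence read kinetically at 0 and 10 min; buffer-only wells as negative control.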
Pol kappa inh-1: qHTS for Inhibitors of Polymerase Kappa. purified Pol kappa, fluorescent DNA synthesis assay, 10 min. Potency, µM (series often up to 107 µM), for the others: top-dose activity, negative = inhibition, actives largely listed as inhibitors. 0.53% of 400,000 active. AID 588579, 2011; also: potency is read from the fitted curve at half-maximal effect; % is scaled to controls: 0 for no effect and ±100 for the full control effect
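Readout: fluorescence, taken kinetically at 0 and 10 min. Conditions: 10 nM Pol kappa, 15 min RT compound preincubation, 50 nM substrate final. Controls: enzyme-free buffer wells.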
PI5P4Ka inh: qHTS for Inhibitors of phosphatidylinositol 5-phosphate 4-kinase (PI5P4K); Phosphatidylinositol 5-phosphate 4-kinase type-2 alpha (Homo sapiens), P48426; PI5P4Kalpha enzyme, ADP-Glo luminescence, 60 min; stronger effect = lower value; max response, %; 1.2% of 330,000 active; AID 652105, 2013; active = max response of -50% or lower; inconclusive = between -30% and -50%; inactive = -30% or higher; also: value at the top dose of about 77 µM; % is scaled to controls: 0 for no effect and ±100 for the full control effect
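Enzyme plus substrate dispensed, test compounds pinned in, then ATP (5 microM final) added. After 60 min at RT, ADP-Glo reagent 1 for 45 min and reagent 2 for 30 min preceded luminescence imaging.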
POLB inh: qHTS Assay for Inhibitors of DNA Polymerase Beta | Pol beta primer extension/strand displacement, fluorescence kinetic | Potency, µM (top dose mostly 114 µM), for inactives: top-dose activity change, negative = inhibition, actives largely listed as inhibitors | 1.3% of 340,000 active | AID 485314, 2010; also: potency is read from the fitted curve at half-maximal effect; % is scaled to controls: 0 for no effect and ±100 for the full control effect
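10 nM enzyme + cpd, 15 min RT; start with substrate 50 nM final; read 0 min and after 10 min RT. Corrected, normalized data; 4-parameter Hill curve fit.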
Pol eta inh-1: qHTS for Inhibitors of Polymerase Eta; 1.2% of 390,000 active; Potency, µM (titrated, usually from 114 µM), without a hit: at the highest dose activity change, negative = inhibition, usual class: inhibitors; AID 588591, 2011; recombinant Pol eta, fluorescent DNA replication assay; also: potency is read from the fitted curve at half-maximal effect; % is scaled to controls: 0 for no effect and ±100 for the full control effect
Target sequence (Q9Y253 whole entry, looked up): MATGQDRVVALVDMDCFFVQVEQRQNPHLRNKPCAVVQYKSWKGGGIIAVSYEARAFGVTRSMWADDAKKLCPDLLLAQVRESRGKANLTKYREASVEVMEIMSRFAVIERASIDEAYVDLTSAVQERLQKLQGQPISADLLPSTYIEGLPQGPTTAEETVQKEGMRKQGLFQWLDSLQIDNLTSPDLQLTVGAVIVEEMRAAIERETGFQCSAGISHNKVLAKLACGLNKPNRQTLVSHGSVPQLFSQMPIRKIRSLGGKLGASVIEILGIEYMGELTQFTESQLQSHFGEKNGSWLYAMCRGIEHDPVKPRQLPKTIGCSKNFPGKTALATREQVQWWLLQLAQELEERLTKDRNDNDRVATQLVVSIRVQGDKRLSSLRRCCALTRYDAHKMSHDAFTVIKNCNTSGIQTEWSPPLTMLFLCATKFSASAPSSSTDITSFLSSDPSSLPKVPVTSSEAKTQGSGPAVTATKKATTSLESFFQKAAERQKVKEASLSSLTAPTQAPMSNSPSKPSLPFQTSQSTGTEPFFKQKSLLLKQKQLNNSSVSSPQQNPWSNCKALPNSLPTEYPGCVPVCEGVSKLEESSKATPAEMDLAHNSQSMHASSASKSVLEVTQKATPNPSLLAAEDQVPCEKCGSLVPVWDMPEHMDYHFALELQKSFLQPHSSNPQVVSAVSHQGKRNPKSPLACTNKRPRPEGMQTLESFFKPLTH
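Pol eta at 10 nM preincubated with compounds 15 min at room temperature; reaction started with fluorescent substrate (50 nM final) and read kinetically at 0 and 10 min.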
Pol kappa inh-2: qHTS for Inhibitors of Polymerase Kappa: Confirmatory Assay for Cherry-picked Compounds | shares compounds with Pol eta inh-1 | purified Pol-kappa, fluorescent strand-displacement substrate | Potency, µM, usual class: inhibitors | 76% of 920 active; also: potency is read from the fitted curve at half-maximal effect
Pol eta inh-2: qHTS for Inhibitors of Polymerase Eta: Confirmatory Assay for Cherry-picked Compounds; 64% of 2,600 active; Potency, µM, hits mostly inhibitors; Pol eta primer extension, TAMRA/BHQ fluorescence, 10 min; shares compounds with Pol eta inh-1; also: potency is read from the fitted curve at half-maximal effect
ADP-Glo counter: qHTS for Inhibitors of PI5P4K: ADP-Glo counter assay | shares compounds with PI5P4Ka inh | ADP-Glo detection counter-screen, luciferase luminescence, no enzyme | Potency, µM (top dose mostly 76.9 µM), for the others: at the highest dose activity change, negative = inhibition, hits mostly inhibitors | 1,100 tested, under 10 active | AID 743285, 2014
* marks the source's active call; other numbers are inactive results; i = inactive; ? = inconclusive; · = no result given; [ ] = another dose, or the depositor's remark. Unless noted, calls follow the shape of the dose curve; as a rule, active = well fitted curve in the direction sought with a large enough effect; inconclusive = small, poorly fitted or top-dose-only effect, or another doubt; inactive = no such curve, though single readings can be large; an effect the other way counts as inactive or inconclusive.

SMILES	PI4K2A block	Pol iota inh	Pol kappa inh-1	PI5P4Ka inh	POLB inh	Pol eta inh-1	Pol eta inh-2	others
CN1[C@@H]2CC[C@H]1CC(O[C@@H](c1ccccc1)c1ccc(Cl)cc1)C2 (stereo partly specified)	·	·	-13%[19.4 µM]	·	·	·	·
COC(=O)c1c(-c2ccc(Cl)cc2)noc1N1CCN(c2ccc(C(C)=O)cc2)CC1	-1	22%	0%[60.1 µM]	·	-8%	-19%	·
Cc1cc(C)cc(N2C(=O)NC(=O)/C(=C\C=C\c3ccco3)C2=O)c1	-15	22µM*	40µM*	-30	28µM*	18µM*	30*	Pol kappa inh-2=19*
Cc1ccc(N2C(=O)NC(=O)/C(=C/C=C/c3ccco3)C2=O)cc1	?	11µM*	20µM*	-24	32µM*	?	?
COc1ccc(C(=O)Nc2ccc(-c3cc(C(F)(F)F)nn3-c3ccccc3)cc2)cc1OC	-3	?	-10%[60.1 µM]	·	?	-11%	·
CCOc1ccc(N2C(=O)NC(=O)/C(=C\c3ccccc3[N+](=O)[O-])C2=O)cc1	-13	?	-14%	?	-11%	2%	·
COc1ccc(Cl)cc1S(=O)(=O)Nc1cccc(-c2ccc(N3CCCC3)nn2)c1	-3	?	-5%[60.1 µM]	·	8%	-5%	·
CC1=C(O)C(=O)C=C2C1=CC=C1C2(C)CCC2(C)C3CC(C)(C(=O)O)CCC3(C)CCC12C (stereo unspecified)	-27	3.5µM*	32µM*	-72*	·	7.9µM*	34*
Cc1cccc(N2C(=O)NC(=O)/C(=C\c3ccc4c(c3)CCCN4Cc3ccccc3)C2=O)c1	-3	?	-1%	?	-28%	22µM*	?
C=CCn1cc(C=C2C(=O)N(C)C(=O)N(C)C2=O)c2ccccc21	-6	47%	-2%	-1	9%	-16%	·
COC(=O)Cn1cc(/C=C2\C(=O)NC(=O)N(c3ccccc3)C2=O)c2ccccc21	-6	?	-3%	-9	5%	-3%	·
Cc1nc2ccccc2c(=O)n1-c1ccccc1Cl	i	·	·	·	·	·	·
Cn1cccc1/C=C1\C(=O)NC(=O)N(Cc2ccccc2)C1=O	-1	22µM*	50µM*	-58*	?	35µM*	?
CC(C)OP(=O)(OC(C)C)C(O)c1cccc([N+](=O)[O-])c1 (stereo unspecified)	1	43%	-10%	0	20%	-12%	·
COc1ccc(C(=O)C2CCCN(Cc3ccon3)C2)c(OC)c1 (stereo unspecified)	1	89µM*	?	-84*	0%	?	·	ADP-Glo counter=2%
CN(C)[C@H]1C(=O)C(C(N)=O)=C(O)[C@]2(O)C(=O)C3=C(O)c4c(O)cccc4[C@@](C)(O)[C@H]3C[C@@H]12	·	·	-8%[12 µM]	·	·	·	·
O=C1NC(=O)N(c2ccccc2)C(=O)/C1=C\C=C\c1ccccc1	-10	?	-11%	?	?	?	·
O=C1NC(=S)NC(=O)C12C(c1ccccc1)NC(=S)NC2c1ccccc1 (stereo unspecified)	-24	20µM*	-6%	0	1%	50µM*	?
O=C1NC(=O)N(c2ccc(Br)cc2)C(=O)/C1=C/c1ccsc1	4	-13%	-17%	-28	7%	-10%	·
COc1ccc2c3c1O[C@H]1[C@@H](O)C=C[C@H]4[C@@H](C2)N(C)CC[C@@]341	i	·	·	·	·	·	·
O=C1Nc2ccccc2/C1=C/c1nc2ccccc2c(=O)n1-c1ccc(O)cc1	3	18µM*	?	-21	?	?	?
O=[N+]([O-])c1ccc(Sc2nc3ccccc3o2)c([N+](=O)[O-])c1	32	11µM*	-4%	·	5%	50µM*	?
Cc1cc(C)c(N=Cc2c(O)[nH]c(=O)[nH]c2=O)c(C)c1	1	42%	0%	-3	-8%	-13%	·
Cn1cccc1/C=C1/C(=O)NC(=O)N(Cc2ccccc2)C1=O	-14	16µM*	79µM*	-66*	4%	?	76*
CC(C)C1C(=O)O[C@@H]2CCN3CC=C(COC(=O)[C@](C)(O)[C@]1(C)O)[C@H]23 (stereo partly specified)	·	·	18%[60.1 µM]	·	·	·	·
SMILES	PI4K2A block	Pol iota inh	Pol kappa inh-1	PI5P4Ka inh	POLB inh	Pol eta inh-1	Pol eta inh-2	others
CCc1ccc(C2CCNCC2)cc1	1	·	·	·	·	·	·
Clc1ccccc1-c1cncnc1NCCc1cnc[nH]1	·	·	7%[60.1 µM]	·	·	·	·
O=[N+]([O-])c1ccc(N2CCCCCC2)c2nonc12	-5	28µM*	?	-3	20µM*	?	60*
CN1C(=O)NC(=O)/C(=C/c2ccc([N+](=O)[O-])s2)C1=O	-24	?	?	-56*	?	22µM*	76*
N#CC1c2ccccc2-n2nncc2CN1Cc1cc(Cl)cc(Cl)c1 (stereo unspecified)	3	?	-5%	-60*	·	-9%	·	ADP-Glo counter=-9%
C=CCN1C(=O)NC(=O)C(Cc2ccc(OC)c(OC)c2)C1=O (stereo unspecified)	-6	?	?	8	-3%	8.9µM*	30*
O=C(Nc1ccc(Oc2ccc(Cl)cc2)c(Cl)c1)c1cc(I)cc(I)c1O	3	?	-25%	-55*	6%	?	?	Pol kappa inh-2=13*
O=C1NC(=O)C(=Cc2ccc(SC3CCCCC3)o2)C(=O)N1	-27	10µM*	-90%	-75*	20µM*	20µM*	48*
N#Cc1c(-c2csc(-c3no[n+]([O-])c3C#N)c2)no[n+]1[O-]	·	·	·	·	·	·	?
O=C1NC(=S)NC(=O)C12C(c1ccc(F)cc1)NC(=S)NC2c1ccc(F)cc1 (stereo unspecified)	-15	-17%	0%	3	9%	40µM*	?
COP(=S)(OC)Oc1ccc([N+](=O)[O-])cc1	·	·	-17%[60.1 µM]	·	·	·	·
